Data as given in article PMC7862700, “An all-to-all approach to the identification of sequence-specific readers for epigenetic DNA modifications on cytosine”.

Columns and labels:
Assay in all cases: DAPPL (digital affinity profiling via proximity ligation, sequencing); 10 mM Tris-HCl pH 7.5, 50 mM NaCl, 1 mM DTT, 4% glycerol, room temperature, 30 min; GST-TFs on glutathione beads, 16-mer random dsDNA library, 0.1% formaldehyde crosslink after washing; high values mean tight binding
FEV = biological target: T1, FEV (Homo sapiens, UniProt Q99581 1-238); conditions: protein: recombinant; tags: N-terminal GST; dsDNA, one strand shown
T1 sequence: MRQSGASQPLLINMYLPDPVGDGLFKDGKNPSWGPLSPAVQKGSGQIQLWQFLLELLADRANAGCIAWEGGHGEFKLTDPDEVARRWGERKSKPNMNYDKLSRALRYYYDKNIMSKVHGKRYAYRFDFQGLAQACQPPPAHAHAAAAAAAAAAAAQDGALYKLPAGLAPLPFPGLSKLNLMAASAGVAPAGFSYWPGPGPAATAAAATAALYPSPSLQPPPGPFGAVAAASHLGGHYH
How it was run: (§1)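 In yeast, human transcription factors were expressed with a GST fusion, then pulled down on glutathione beads and given DNA barcodes. Pooled with a tag-only sample, they were exposed to 200 nmole of a 16-mer random double-stranded DNA library (Tris/NaCl/DTT/glycerol buffer, room temperature, 30 min), washed, crosslinked with 0.1% formaldehyde, proximity-ligated using BsaI/T4 ligase for 1 h at 37 °C, PCR-amplified and read on an Illumina NextSeq500. Each hexamer's frequency of reads for a factor, divided by the matching frequency for the tag-only sample, gives the binding signal.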

ETV5 = ETV5 (Homo sapiens, UniProt P41161 1-510); conditions: protein: recombinant; tags: N-terminal GST; dsDNA, one strand shown
How it was run: as §1

HSF1 = HSF1 (Homo sapiens, UniProt Q00613 1-529); conditions: protein: recombinant; tags: N-terminal GST; chain copies: 3; dsDNA, one strand shown
How it was run: as §1

SPIC = biological target: T2, SPIC (Homo sapiens, UniProt Q8N5J4 1-248); conditions: protein: recombinant; tags: N-terminal GST; dsDNA, one strand shown
T2 sequence: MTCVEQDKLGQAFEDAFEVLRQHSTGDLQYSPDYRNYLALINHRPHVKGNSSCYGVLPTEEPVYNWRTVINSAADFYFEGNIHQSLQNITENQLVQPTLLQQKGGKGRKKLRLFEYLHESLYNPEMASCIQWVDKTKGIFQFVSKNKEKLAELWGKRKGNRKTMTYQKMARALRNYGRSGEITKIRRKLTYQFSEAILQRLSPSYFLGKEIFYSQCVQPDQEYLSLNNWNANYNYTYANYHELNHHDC
How it was run: as §1

ELF4 = ELF4 (Homo sapiens, UniProt Q99607 1-663); conditions: protein: recombinant; tags: N-terminal GST; dsDNA, one strand shown
How it was run: as §1

ELK4 = biological target: T3, ELK4 (Homo sapiens, UniProt P28324-2 1-405); conditions: protein: recombinant; tags: N-terminal GST; dsDNA, one strand shown
T3 sequence: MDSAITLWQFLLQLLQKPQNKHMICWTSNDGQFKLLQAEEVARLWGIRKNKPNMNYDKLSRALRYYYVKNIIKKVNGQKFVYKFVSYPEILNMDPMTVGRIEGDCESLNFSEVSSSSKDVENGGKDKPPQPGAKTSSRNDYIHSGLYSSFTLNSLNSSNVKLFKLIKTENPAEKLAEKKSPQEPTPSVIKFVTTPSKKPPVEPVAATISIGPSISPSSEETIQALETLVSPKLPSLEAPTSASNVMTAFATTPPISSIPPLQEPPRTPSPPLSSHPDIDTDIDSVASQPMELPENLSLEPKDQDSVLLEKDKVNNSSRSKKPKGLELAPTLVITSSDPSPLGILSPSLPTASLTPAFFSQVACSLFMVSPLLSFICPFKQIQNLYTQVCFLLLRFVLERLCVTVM
How it was run: as §1

ETV2 = biological target: T4, ETV2 (Homo sapiens, UniProt O00321 1-342); conditions: protein: recombinant; tags: N-terminal GST; dsDNA, one strand shown
T4 sequence: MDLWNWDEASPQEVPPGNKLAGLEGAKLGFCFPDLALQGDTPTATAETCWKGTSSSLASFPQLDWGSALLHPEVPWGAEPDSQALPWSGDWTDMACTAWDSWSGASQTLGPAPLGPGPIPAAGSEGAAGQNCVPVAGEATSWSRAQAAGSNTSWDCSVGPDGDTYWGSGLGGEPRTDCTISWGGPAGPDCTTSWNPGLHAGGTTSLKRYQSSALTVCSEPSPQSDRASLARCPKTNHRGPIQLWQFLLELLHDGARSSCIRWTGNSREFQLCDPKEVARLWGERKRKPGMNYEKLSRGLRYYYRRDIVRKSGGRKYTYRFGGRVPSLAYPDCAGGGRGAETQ
How it was run: as §1

ELF3 = biological target: T5, ELF3 (Homo sapiens, UniProt P78545 1-371); conditions: protein: recombinant; tags: N-terminal GST; dsDNA, one strand shown
T5 sequence: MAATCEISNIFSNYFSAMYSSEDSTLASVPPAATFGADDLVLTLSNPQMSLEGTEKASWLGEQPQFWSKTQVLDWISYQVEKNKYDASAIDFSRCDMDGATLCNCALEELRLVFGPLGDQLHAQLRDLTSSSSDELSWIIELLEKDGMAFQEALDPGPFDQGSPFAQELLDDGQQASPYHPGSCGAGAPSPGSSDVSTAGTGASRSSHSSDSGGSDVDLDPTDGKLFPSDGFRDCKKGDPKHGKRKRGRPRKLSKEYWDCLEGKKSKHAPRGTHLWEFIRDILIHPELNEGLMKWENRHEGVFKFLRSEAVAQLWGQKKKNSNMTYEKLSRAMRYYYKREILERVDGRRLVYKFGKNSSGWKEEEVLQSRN
How it was run: as §1

CRX = CRX (Homo sapiens, UniProt O43186 1-299); conditions: protein: recombinant; tags: N-terminal GST; dsDNA, one strand shown
How it was run: as §1

ETV1 = ETV1 (Homo sapiens, UniProt P50549 1-477); conditions: protein: recombinant; tags: N-terminal GST; dsDNA, one strand shown
How it was run: as §1

ERF = biological target: T6, ERF (Homo sapiens, UniProt P50548 1-548); conditions: protein: recombinant; tags: N-terminal GST; dsDNA, one strand shown
T6 sequence: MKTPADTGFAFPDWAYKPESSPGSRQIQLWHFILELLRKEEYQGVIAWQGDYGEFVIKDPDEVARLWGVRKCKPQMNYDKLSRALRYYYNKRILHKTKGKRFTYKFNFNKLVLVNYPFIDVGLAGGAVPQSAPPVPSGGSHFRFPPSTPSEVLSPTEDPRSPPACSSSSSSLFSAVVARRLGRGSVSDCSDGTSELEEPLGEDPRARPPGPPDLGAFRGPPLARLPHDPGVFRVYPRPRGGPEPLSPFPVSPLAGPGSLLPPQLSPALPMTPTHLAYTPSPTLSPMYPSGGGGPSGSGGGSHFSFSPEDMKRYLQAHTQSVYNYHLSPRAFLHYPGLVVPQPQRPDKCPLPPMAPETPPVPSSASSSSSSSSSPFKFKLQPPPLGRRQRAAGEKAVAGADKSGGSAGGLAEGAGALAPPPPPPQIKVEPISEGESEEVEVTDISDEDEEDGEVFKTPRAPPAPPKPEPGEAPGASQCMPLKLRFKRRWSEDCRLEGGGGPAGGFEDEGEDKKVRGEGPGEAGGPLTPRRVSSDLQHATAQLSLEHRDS
How it was run: as §1

ETV3L = biological target: T7, ETV3L (Homo sapiens, UniProt Q6ZN32 1-361); conditions: protein: recombinant; tags: N-terminal GST; dsDNA, one strand shown
T7 sequence: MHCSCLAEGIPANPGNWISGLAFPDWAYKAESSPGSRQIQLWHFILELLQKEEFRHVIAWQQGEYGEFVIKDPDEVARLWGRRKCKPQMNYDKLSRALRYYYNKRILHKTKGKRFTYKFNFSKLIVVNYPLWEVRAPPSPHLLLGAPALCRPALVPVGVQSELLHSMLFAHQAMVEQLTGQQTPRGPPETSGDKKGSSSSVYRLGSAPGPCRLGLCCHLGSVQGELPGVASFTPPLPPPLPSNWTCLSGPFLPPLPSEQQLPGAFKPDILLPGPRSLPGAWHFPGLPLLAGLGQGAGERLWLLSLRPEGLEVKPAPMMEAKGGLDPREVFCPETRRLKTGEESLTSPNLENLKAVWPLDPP
How it was run: as §1

ETS2 = biological target: T8, ETS2 (Homo sapiens, UniProt P15036 1-469); conditions: protein: recombinant; tags: N-terminal GST; dsDNA, one strand shown
T8 sequence: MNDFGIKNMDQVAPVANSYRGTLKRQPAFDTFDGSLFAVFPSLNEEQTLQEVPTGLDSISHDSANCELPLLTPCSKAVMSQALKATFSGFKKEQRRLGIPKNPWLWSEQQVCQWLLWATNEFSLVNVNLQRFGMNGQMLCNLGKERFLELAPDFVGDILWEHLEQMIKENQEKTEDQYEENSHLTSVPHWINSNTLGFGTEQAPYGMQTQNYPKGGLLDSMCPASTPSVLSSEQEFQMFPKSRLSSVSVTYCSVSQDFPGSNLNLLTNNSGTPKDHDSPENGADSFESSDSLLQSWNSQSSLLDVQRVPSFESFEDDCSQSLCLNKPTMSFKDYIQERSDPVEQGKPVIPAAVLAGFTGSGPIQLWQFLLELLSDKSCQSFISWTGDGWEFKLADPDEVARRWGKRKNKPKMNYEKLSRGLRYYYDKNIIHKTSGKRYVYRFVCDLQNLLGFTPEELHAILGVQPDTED
How it was run: as §1

SPDEF = biological target: T9, SPDEF (Homo sapiens, UniProt O95238 1-335); conditions: protein: recombinant; tags: N-terminal GST; dsDNA, one strand shown
T9 sequence: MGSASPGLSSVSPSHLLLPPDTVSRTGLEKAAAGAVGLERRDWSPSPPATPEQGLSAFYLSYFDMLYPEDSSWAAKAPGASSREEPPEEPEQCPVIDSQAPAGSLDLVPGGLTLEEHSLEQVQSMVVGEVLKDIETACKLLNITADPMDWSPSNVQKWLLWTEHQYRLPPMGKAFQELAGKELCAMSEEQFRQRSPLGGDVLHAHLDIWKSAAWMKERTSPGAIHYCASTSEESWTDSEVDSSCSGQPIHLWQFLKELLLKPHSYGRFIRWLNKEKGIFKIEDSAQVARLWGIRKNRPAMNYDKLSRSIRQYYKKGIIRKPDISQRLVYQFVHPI
How it was run: as §1

ETV7 = biological target: T10, ETV7 (Homo sapiens, UniProt Q9Y603 1-341); conditions: protein: recombinant; tags: N-terminal GST; dsDNA, one strand shown
T10 sequence: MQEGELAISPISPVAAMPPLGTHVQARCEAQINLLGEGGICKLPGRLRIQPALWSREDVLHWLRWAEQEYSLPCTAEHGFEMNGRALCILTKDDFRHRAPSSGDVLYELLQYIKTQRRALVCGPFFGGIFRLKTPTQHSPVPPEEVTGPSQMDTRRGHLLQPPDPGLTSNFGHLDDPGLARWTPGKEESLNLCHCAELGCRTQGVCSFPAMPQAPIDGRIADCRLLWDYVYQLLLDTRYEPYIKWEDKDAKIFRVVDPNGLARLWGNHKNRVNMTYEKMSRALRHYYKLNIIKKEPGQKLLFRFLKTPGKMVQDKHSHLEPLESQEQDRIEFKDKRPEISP
How it was run: as §1

ELF5 = biological target: T11, ELF5 (Homo sapiens, UniProt Q9UKW6-2 1-255); conditions: protein: recombinant; tags: N-terminal GST; dsDNA, one strand shown
T11 sequence: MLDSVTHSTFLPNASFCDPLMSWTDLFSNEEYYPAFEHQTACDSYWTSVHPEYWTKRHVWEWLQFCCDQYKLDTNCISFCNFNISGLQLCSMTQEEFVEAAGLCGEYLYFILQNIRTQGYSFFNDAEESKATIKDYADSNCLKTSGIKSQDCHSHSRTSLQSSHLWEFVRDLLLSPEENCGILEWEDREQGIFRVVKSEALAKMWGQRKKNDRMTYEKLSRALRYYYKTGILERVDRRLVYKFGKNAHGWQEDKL
How it was run: as §1

ETV3 = biological target: T12, ETV3 (Homo sapiens, UniProt P41162-2 1-143); conditions: protein: recombinant; tags: N-terminal GST; dsDNA, one strand shown
T12 sequence: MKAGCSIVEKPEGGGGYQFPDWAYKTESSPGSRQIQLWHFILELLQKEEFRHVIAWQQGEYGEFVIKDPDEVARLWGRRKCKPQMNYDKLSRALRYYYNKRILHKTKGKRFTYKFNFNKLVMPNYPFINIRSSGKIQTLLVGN
How it was run: as §1

ETV6 = ETV6 (Homo sapiens, UniProt P41212 1-452); conditions: protein: recombinant; tags: N-terminal GST; dsDNA, one strand shown
How it was run: as §1

CRX, sequence (O43186 whole entry): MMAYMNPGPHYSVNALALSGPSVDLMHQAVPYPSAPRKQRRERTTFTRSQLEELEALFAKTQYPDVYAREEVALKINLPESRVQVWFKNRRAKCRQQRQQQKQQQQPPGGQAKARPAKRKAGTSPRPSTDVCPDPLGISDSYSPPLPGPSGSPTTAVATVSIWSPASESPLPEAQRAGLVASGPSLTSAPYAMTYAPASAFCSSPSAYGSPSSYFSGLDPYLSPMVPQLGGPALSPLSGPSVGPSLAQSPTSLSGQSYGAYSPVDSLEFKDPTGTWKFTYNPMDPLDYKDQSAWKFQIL
ETV6, sequence (P41212 whole entry): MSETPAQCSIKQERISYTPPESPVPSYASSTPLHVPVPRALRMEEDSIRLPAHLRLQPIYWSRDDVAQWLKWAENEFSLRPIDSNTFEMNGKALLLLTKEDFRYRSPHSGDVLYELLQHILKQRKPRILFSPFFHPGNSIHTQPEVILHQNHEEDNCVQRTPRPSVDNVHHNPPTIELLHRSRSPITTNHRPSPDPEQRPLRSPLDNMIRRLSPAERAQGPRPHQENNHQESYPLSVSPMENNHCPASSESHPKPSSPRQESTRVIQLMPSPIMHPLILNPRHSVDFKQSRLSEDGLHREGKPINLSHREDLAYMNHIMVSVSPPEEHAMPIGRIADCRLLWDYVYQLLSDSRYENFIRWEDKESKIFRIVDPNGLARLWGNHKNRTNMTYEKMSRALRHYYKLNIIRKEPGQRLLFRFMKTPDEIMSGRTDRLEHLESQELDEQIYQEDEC
ETV1, sequence (P50549 whole entry): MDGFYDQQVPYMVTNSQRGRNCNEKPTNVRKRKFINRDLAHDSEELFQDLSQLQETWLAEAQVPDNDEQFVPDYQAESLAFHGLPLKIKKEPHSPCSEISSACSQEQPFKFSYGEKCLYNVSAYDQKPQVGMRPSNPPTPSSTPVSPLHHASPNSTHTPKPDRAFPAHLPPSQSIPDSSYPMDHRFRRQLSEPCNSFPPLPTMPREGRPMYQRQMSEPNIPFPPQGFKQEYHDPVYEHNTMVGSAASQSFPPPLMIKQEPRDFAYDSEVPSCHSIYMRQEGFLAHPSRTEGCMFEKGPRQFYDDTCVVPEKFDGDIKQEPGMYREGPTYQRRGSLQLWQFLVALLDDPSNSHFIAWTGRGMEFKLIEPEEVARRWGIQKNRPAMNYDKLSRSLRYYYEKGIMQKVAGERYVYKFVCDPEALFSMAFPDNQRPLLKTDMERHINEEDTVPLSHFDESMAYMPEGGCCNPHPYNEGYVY
HSF1, sequence (Q00613 whole entry): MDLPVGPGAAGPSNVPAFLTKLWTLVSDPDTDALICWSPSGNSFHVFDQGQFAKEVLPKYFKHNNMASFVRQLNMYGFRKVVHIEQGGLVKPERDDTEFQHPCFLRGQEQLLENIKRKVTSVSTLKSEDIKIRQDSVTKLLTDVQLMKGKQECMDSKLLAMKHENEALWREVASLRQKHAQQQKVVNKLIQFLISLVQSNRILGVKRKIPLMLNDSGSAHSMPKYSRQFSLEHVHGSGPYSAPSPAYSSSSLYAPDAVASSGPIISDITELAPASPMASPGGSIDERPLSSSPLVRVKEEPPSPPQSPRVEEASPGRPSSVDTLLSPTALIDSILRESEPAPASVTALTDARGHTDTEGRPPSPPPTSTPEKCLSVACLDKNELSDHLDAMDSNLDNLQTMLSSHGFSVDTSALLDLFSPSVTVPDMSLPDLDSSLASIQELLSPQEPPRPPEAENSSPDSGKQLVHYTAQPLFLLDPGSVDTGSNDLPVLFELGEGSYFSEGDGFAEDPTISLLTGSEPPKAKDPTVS
ETV5, sequence (P41161 whole entry): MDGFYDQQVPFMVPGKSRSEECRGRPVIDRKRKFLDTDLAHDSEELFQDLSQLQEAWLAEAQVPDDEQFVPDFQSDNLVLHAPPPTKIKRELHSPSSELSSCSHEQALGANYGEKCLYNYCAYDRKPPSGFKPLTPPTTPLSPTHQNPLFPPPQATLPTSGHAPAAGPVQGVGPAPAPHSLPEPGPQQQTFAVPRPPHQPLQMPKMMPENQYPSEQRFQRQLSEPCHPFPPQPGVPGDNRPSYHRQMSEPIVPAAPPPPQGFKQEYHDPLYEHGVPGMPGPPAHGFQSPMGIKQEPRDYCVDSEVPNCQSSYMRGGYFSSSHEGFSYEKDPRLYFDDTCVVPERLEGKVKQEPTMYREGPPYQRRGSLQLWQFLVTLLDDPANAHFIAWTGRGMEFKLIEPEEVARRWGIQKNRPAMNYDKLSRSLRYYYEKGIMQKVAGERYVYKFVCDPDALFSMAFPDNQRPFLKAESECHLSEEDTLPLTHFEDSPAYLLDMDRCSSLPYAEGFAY
ELF4, sequence (Q99607 whole entry): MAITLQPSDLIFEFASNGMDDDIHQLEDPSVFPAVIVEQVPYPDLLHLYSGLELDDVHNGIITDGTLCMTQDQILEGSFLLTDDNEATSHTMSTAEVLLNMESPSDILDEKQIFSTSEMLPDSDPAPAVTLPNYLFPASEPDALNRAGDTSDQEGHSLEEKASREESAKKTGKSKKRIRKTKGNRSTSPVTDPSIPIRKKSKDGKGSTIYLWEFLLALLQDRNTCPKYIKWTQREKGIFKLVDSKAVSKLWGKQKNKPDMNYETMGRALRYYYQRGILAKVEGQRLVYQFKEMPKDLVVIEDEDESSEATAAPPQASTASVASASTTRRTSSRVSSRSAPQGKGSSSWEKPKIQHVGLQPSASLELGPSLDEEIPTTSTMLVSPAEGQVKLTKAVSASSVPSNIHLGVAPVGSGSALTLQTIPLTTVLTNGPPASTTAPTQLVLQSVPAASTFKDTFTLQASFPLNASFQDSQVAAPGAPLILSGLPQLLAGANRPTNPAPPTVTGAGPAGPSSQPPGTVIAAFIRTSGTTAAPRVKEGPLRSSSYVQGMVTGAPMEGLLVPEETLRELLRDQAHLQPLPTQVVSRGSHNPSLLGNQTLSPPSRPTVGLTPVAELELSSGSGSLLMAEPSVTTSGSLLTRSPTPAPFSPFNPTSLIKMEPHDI

With AGTACT the binding signal (FEV) was 1.28 fold enrichment (6-mer frequency, TF over GST control), the binding signal (ETV5) was 1.19 fold enrichment (6-mer frequency, TF over GST control) and the binding signal (HSF1) was 1.03 fold enrichment (6-mer frequency, TF over GST control). For the same sequence, the binding signal (SPIC) was 1.35 fold enrichment (6-mer frequency, TF over GST control), the binding signal (ELF4) was 1.19 fold enrichment (6-mer frequency, TF over GST control) and the binding signal (ELK4) was 1.12 fold enrichment (6-mer frequency, TF over GST control). For the same sequence, the binding signal (ETV2) was 1.11 fold enrichment (6-mer frequency, TF over GST control), the binding signal (ELF3) was 1.29 fold enrichment (6-mer frequency, TF over GST control) and the binding signal (CRX) was 1.02 fold enrichment (6-mer frequency, TF over GST control). The binding signal (ETV1) was 1.19 fold enrichment (6-mer frequency, TF over GST control), the binding signal (ERF) was 1.11 fold enrichment (6-mer frequency, TF over GST control) and the binding signal (ETV3L) was 1.12 fold enrichment (6-mer frequency, TF over GST control). The binding signal (ETS2) was 1.23 fold enrichment (6-mer frequency, TF over GST control), the binding signal (SPDEF) was 1.33 fold enrichment (6-mer frequency, TF over GST control) and the binding signal (ETV7) was 1.3 fold enrichment (6-mer frequency, TF over GST control). For the same sequence, the binding signal (ELF5) was 1.53 fold enrichment (6-mer frequency, TF over GST control), the binding signal (ETV3) was 1.28 fold enrichment (6-mer frequency, TF over GST control) and the binding signal (ETV6) was 1.62 fold enrichment (6-mer frequency, TF over GST control).
